Our source for the Potency values is PubChem BioAssay AID602371 (National Center for Advancing Translational Sciences (NCATS), 2012).

Each structure is given as a SMILES string. Inconclusive results are not listed. Activity calls are given as the source filed them. Calls follow the shape of the dose curve; as a rule, active = well fitted inhibition curve with a large enough effect; inconclusive = small, poorly fitted or top-dose-only effect; inactive = flat fitted curve, though single readings scatter.

The assay can be described thus: qHTS Assay for Inhibitors of Bacillus subtilis Sfp phosphopantetheinyl transferase (PPTase): SAR in B subtilis 168. The note with it: Bacillus subtilis 168 growth inhibition. From the text: The covalent attachment of a phosphopantetheinyl (4'-PP) arm to a variety of synthases and other proteins is a key posttranslational protein modification. The 4'-PP is installed on the proteins post-translationally from coenzyme A (CoA) on a conserved serine residue by action of phosphopantetheinyl transferase (PPTase) enzymes. Phosphopantetheinylation is essential for synthase activity, and removal of the PPTase gene precludes natural product synthesis in microorganisms, or in the case of fatty acid biosynthesis, renders the organism unviable. PPTase enzymes belong to a distinct structural superfamily. Within bacteria, these enzymes are grouped into two classes based upon primary structure, the AcpS-Type and Sfp-Type PPTases.
Sfp-type PPTases, corresponding to an activator of surfactin production in Bacillus subtilis, are responsible for modifying type I polyketide and nonribosomal peptide synthases of prokaryotes. Sfp-type PPTases are responsible for the activation of a variety of pathogen-associated virulence factors. Among these compounds are toxins such as mycolactone from Mycobacterium ulcerans, siderophores such as vibriobactin from Vibrio cholerae or mycobactin from Mycobacterium tuberculosis, as well as the mycolic acids which form the waxy cell wall of Mycobacteria. The biosyntheses of these natural products are considered attractive targets for drug design.
In search of small molecule Sfp-PPTase inhibitors, a fluorescence quenching assay was developed for detection of Bacillus subtilis Sfp-PPTase enzymatic activity in a miniaturized high-throughput format. The consensus ybbr acceptor peptide […] was N-terminally labeled with Black Hole Quencher-2 (BHQ-2) and used in combination with rhodamine-labeled coenzyme A as a co-substrate.
Phosphopantetheinyl transfer is a process essential to cellular viability and maintenance. Cell-permeable and stable compounds acting as PPTase inhibitors are anticipated to be antimicrobial agents in organisms with complimenting genotypes. […] This experiment evaluated a series of test compounds for antimicrobial activity with B. subtilis 168 (genotype: acpS+ and sfp-), a strain that contains a frameshift mutation in the sfp locus and thus requires a functional AcpS gene product for viability. [Mootz HD, 2001] This strain is expected to be sensitized to cell-permeable AcpS inhibitors, and insensitive to Sfp inhibitors.
NIH Chemical Genomics Center [NCGC]
NIH Molecular Libraries Probe Centers Network [MLPCN]
Assay Submitter (PI): Michale Burkart, University of California, San Diego
Bacillus subtilis 168 is maintained on lysogeny broth (LB) solidified by the addition of 1.5% w/v agar. Single colonies were used to LB medium (2 mL) and shaken overnight at 30 deg C. In the morning, this culture (100 uL) was used to seed a fresh LB medium (10 mL) and was shaken at 30 degC until the culture OD600 reached 0.5. This culture was diluted 1:100 in fresh LB medium to provide the inoculum below.
Bacterial susceptibility.
LB medium (2 uL) is dispensed into wells of a sterile white 1536-well plate. Test compounds (23 nL) prepared as serial dilutions in DMSO are added to the plate by pintool transfer. Innoculum (2 uL) is added, the plates are covered with a vented Kalypsys assay lid and incubated at 30 deg C. After 5 h, Bac-Titer Glo (4 uL; Promega Corp, Madison, WI) is added to the plates. They are incubated 10 minutes at room temperature and then the luminescence detected in a ViewLux multimodal plate reader.
In general terms: In qHTS, concentration-response curves come from the screen itself.
With `Cc1cc(C)nc(NC(=S)N2CCN(c3ccc(Cl)c(Cl)c3)CC2)c1`, the Potency is 37.3 µM (active).
Regarding `Cc1cc(C)nc(NC(=S)N2CCN(c3cc(Br)cc(C(F)(F)F)c3)CC2)c1`, the Potency is 16.7 µM (active).
For `Cc1ccnc(NC(=S)N2CCN(c3cccc(N(C)C)c3)CC2)c1` the value was 46.9 µM (active).
Turning to `FC(F)(F)c1cc(N2CCN(C(=S)Nc3cc(Cl)ccn3)CC2)cc(C(F)(F)F)c1`, the Potency is 6.63 µM (active).
Regarding `Cc1ccnc(NC(=S)N2CCN(c3cc(C(F)(F)F)cc(C(F)(F)F)c3)CC2)c1`, the Potency is 14.8 µM (active).
As to `Cc1ccnc(NC(=S)N2CC3CN(c4cccc(C(F)(F)F)c4)CC3C2)c1` (centres undefined), the Potency is 8.35 µM (active).
`Cc1cc(C)nc(NC(=S)N2CCN(c3ccc(Cl)cc3Cl)CC2)c1`: the Potency was 33.2 µM (active).
With `Cc1cc(C)nc(NC(=S)N2CCN(c3ccc([N+](=O)[O-])cc3Cl)CC2)c1`, the Potency was 14.8 µM (active).
The value for `Cc1ccnc(NC(=S)Nc2cccc(C(F)(F)F)c2)c1` was 18.7 µM (active); that for `S=C(Nc1cc(Cl)ccn1)N1CCN(c2cccc(Cl)c2Cl)CC1` was 16.7 µM (active).
On to `COc1ccnc(NC(=S)N2CCN(c3ncc(C(F)(F)F)cc3Cl)CC2)c1`, for which the Potency is 18.7 µM (active).
`Cc1ccnc(NC(=S)N2CCCN(c3cccc(C(F)(F)F)c3)CC2)c1`: the Potency was 11.8 µM (active).
The value for `CSC(Cc1ccc(Cl)cc1)C(=O)Nc1ccc(Cl)cc1C(=O)O` (centres undefined) was 23.5 µM (active).
For `COc1ccnc(NC(=S)N2CCN(c3cccc(Cl)c3Cl)CC2)c1` the value was 13.2 µM (active); for `Cc1cc(C)nc(NC(=S)N2CC3CN(c4ccc(Cl)cc4C(F)(F)F)CC3C2)c1` (centres undefined), 11.8 µM (active).
On to `Cc1ccnc(NC(=S)N2CCN(c3cccc(C(F)(F)F)c3)CC2)c1`, for which the Potency was 14.8 µM (active).
For `COc1ccnc(NC(=S)N2CCN(c3ccc(Cl)cc3Cl)CC2)c1` the value was 16.7 µM (active); for `FC(F)(F)c1cccc(N2CCN(C(=S)Nc3cc(C(F)(F)F)ccn3)CC2)c1`, 16.7 µM (active).
With `Cc1ccnc(NC(=S)N2CC3CN(c4ncc(C(F)(F)F)cc4Cl)CC3C2)c1` (centres undefined), the Potency was 16.7 µM (active).
